This passage reports outcome and AC50 results from PubChem BioAssay (EPA / NIEHS).

“And” between values parts separate entries of the source, which are not always exact repeats. Equal values may be shown once. Records with an inconclusive call do not appear. The source made the active and inactive calls. Rule for the calls, unless noted: active = hit-call score of the fitted dose curve at least 0.9, where 1 is the maximum; inconclusive = response in the unintended direction; inactive = score below 0.9.

The target of test [1] is Nuclear receptor subfamily 1 group I member 2 (Homo sapiens) (UniProt O75469). The test can be described thus: NVS_NR_hPXR: NovaScreen (NVS) Nuclear Receptor Binding Assay for human Pregnane X Receptor (PXR) (AID 2283365).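 Note: a drop in FRET signal versus DMSO baseline means the compound binds.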 The essentials:
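Human PXR protein, cell-free; compound added, incubated 2 h, TR-FRET read. Signal decrease vs DMSO = binding. Screened 25 uM duplicate, actives re-run as dilution series.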

Test [2] addresses Estrogen receptor beta (Homo sapiens) (UniProt Q92731). The experiment in a line: OT_ER_ERbERb_1440: Odyssey Thera (OT) 24-hour HEK293T Protein-Complementation Assay for Estrogen Receptor-beta/-beta Homodimer (AID 2283380).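 Note: fluorescence gain from ER beta LBD homodimer complementation read by laser scanning cytometry; scored as signal increase over DMSO baseline for both agonists and antagonists.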 The essentials: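 HEK293T cells stably expressing human ER-beta LBD (aa 310-547) PCA homodimer pair, dosed 24 h; formaldehyde-fixed, Draq5-stained. Readout: increase in nuclear (agonist) or nuclear plus cytoplasmic (antagonist) fluorescence intensity versus DMSO, gain-of-signal fitting.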

In test [3] the target is Estrogen receptor (Homo sapiens) (UniProt P03372). The test can be described thus: OT_ERa_GFPERaERE_0120: Odyssey Thera (OT) 2-hour HeLa Transcription Induction Assay for Estrogen Receptor (AID 2283382). The gist of the method:
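Two-hour compound treatment of HeLa cells preceded microscopy imaging of an inducible fluorescent reporter. Image-based quantification gave one endpoint, analysed for signal increase relative to DMSO controls.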

In test [4] the target is Bile acid receptor (Homo sapiens) (UniProt Q96RI1). The test can be described thus: OT_FXR_FXRSRC1_0480: Odyssey Thera (OT) 8-hour HEK293T Protein-Complementation Assay for Farnesoid X receptor/SRC-1 Co-activator (AID 2283383). The essentials:
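Readings were taken 8 h after dosing HEK293T cells in a split-reporter complementation format pairing FXR with SRC-1. Increased fluorescence relative to DMSO-treated wells defined activity.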

Test [5] has the same target. The test can be described thus: OT_FXR_FXRSRC1_1440: Odyssey Thera (OT) 24-hour HEK293T Protein-Complementation Assay for Farnesoid X receptor/SRC-1 Co-activator (AID 2283384). The gist of the method: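 Single endpoint, analysed for increased fluorescence against DMSO controls. HEK293T cells carrying FXR and SRC-1 linked to complementary reporter halves were exposed to chemicals for 24 h before reading.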

The target of test [6] is Glucocorticoid receptor (Homo sapiens) (UniProt P04150). The test can be described thus: NVS_NR_hGR: NovaScreen (NVS) Nuclear Receptor Binding Assay for human Glucocorticoid Receptor (GR) (AID 2283363).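 Note: activity is loss of specific radioligand binding signal relative to DMSO.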 The essentials:
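Single-readout cell-free binding: radioligand plus extracted receptor, 16-hour dosing, filter radiodetection; 25 uM duplicate primary, concentration series secondary.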

The target of test [7] is rat Androgen Receptor (AR), Ar (gene 24208) (UniProt P15207). The experiment in a line: NVS_NR_rAR: NovaScreen (NVS) Nuclear Receptor Binding Assay for rat Androgen Receptor (AR) (AID 2283366). The gist of the method:
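Actives from a duplicate single-concentration (25 uM) primary run went on to concentration series. Displacement of radioligand was counted by filtration and scintillation, 18 h post-dose, using prostate extracts from testosterone-pretreated rats, with DMSO as baseline.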

The subject of test [8] is guinea pig Dopamine Transporter (DAT), gene 100714898. The test can be described thus: NVS_TR_gDAT: NovaScreen (NVS) Transporter Assay for guinea pig Dopamine Transporter (DAT) (AID 2283369).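 Note: active compounds lower bound radioligand signal relative to DMSO.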 The gist of the method:
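Scintillation counts of filter-retained radioligand report binding to guinea pig striatal membranes after 2 h. Activity scored as signal loss relative to DMSO, first at 25 uM in duplicate, then in concentration series to 50 uM.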

In test [9] the target is human Dopamine Transporter (DAT), SLC6A3 (gene 6531) (UniProt Q01959). The test can be described thus: NVS_TR_hDAT: NovaScreen (NVS) Transporter Assay for human Dopamine Transporter (DAT) (AID 2283374).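 Note: activity means loss of bound radioligand signal relative to DMSO.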 The essentials:
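Extracted human SLC6A3 protein incubated 1 h with radioligand and test chemical; bound fraction separated on filters and counted. Single 25 uM duplicate screen preceded concentration-response follow-up; positive and negative controls on every plate.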

Test [10] has as its target Norway rat Vesicular Monoamine Transporter (VMAT2), neurotransmitter transporter, Slc18a2 (gene 25549) (UniProt Q01827). The experiment in a line: NVS_TR_rVMAT2: NovaScreen (NVS) Transporter Assay for Norway rat Vesicular Monoamine Transporter (VMAT2), neurotransmitter transporter (AID 2283376).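 Note: actives lower the bound radioligand signal below the DMSO level.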 The essentials: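 Binding endpoint from rat forebrain tissue, cell-free; 1 h incubation; filtered radioligand counted; 25 uM duplicate primary then dose series; DMSO negative control.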

For test [11], the target named is human Norepinephrine Transporter (NET), SLC6A2 (gene 6530) (UniProt P23975). The test can be described thus: NVS_TR_hNET: NovaScreen (NVS) Transporter Assay for human Norepinephrine Transporter (NET) (AID 2283377).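 For AC50: displacement of radioligand from human NET seen as loss of scintillation signal.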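 Note: cell-free membrane protein extracted from CHO cells expressing human NET.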 The essentials: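 In this cell-free binding screen, chemicals at 25 uM (duplicate) compete with a radioligand for CHO-derived human NET over 1 hour, with filter-based radiodetection.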

In test [12] the target is Agonist Androgen Response Element (ARE), AR (gene 367) (UniProt P10275). The test can be described thus: OT_AR_ARELUC_AG_1440: Odyssey Thera (OT) 24-hour CHO-K1 Luciferase Assay for Agonist Androgen Response Element (ARE) (AID 2283379). The essentials: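 Luminescence increase above DMSO, read after a 24 h compound treatment of CHO-K1 cells expressing an androgen response element luciferase reporter, gives the single primary endpoint; concentration-response fitting used the positive direction.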

For test [13], the target named is Peroxisome proliferator-activated receptor gamma (Homo sapiens) (UniProt P37231). The test can be described thus: NVS_NR_hPPARg: NovaScreen (NVS) Nuclear Receptor Binding Assay for human Peroxisome Proliferator-activated Receptor gamma (PPARg) (AID 2283370). The essentials: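 Chemicals were tested first in duplicate at 25 uM, then in concentration series if active. Binding to cell-free PPARg protein was measured by fluorescence polarization after 2 h, with loss of signal scored against DMSO.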

In test [14] the target is guinea pig Sigma Receptor, Non-selective Binding, SIGMAR1 (gene 100135589) (UniProt Q60492). The experiment in a line: NVS_OR_gSIGMA_NonSelective: NovaScreen (NVS) Nuclear Receptor Binding Assay for guinea pig Sigma Receptor, Non-selective Binding (AID 2283367). The essentials:
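Test chemicals were screened in duplicate at 25 uM, then in concentration series if active, against radioligand binding to guinea pig brain membranes; filtration and scintillation counting at 1 h measured remaining bound ligand.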

For test [15], the system named is rat Norepinephrine Transporter (NET), gene 83511. The test can be described thus: NVS_TR_rNET: NovaScreen (NVS) Transporter Assay for rat Norepinephrine Transporter (NET) (AID 2283373). The gist of the method:
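Competitive radioligand displacement at the rat NET using forebrain membrane preparations, 1 h incubation, filter-based scintillation readout. Primary testing in duplicate at a single 25 uM concentration; confirmed actives retested across concentrations.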

In test [16] the target is rat Serotonin Transporter (SERT), Slc6a4 (gene 25553) (UniProt P31652). The test can be described thus: NVS_TR_rSERT: NovaScreen (NVS) Transporter Assay for rat Serotonin Transporter (SERT) (AID 2283375). The essentials:
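Filtration-based radiodetection quantified loss of specific radioligand binding in rat forebrain membranes after 1 hour of chemical exposure, relative to DMSO. Chemicals were first tested in duplicate at 25 uM.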

Test [17] addresses Estrogen receptor (Homo sapiens) (UniProt P03372). The experiment in a line: OT_ERa_GFPERaERE_0480: Odyssey Thera (OT) 8-hour HeLa Transcription Induction Assay for Estrogen Receptor (AID 2283381; active = hit-call score of the fitted dose curve at least 0.9, where 1 is the maximum; inactive = score below 0.9). The essentials: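 An 8 h HeLa transcription-induction format with a GFP reporter under ERE control, read by fluorescence microscopy; single endpoint fitted positively with DMSO as baseline.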

Chain of Estrogen receptor beta (Homo sapiens) (Q92731 whole entry, looked up, the tested form may be a part): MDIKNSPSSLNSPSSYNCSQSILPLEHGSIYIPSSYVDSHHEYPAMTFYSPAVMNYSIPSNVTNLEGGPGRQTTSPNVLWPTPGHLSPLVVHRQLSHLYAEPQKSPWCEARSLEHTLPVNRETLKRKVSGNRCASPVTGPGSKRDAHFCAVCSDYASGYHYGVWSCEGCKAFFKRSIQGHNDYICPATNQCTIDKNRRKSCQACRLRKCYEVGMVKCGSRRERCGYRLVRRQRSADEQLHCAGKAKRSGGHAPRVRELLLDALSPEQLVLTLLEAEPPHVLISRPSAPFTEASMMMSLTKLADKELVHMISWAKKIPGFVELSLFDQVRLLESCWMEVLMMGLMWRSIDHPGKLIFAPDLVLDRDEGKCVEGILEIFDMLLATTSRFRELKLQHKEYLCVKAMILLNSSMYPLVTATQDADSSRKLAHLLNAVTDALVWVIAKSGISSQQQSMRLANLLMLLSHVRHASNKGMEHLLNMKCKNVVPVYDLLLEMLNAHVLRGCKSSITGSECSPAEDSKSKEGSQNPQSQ
Chain of human Dopamine Transporter (DAT), SLC6A3 (gene 6531) (Q01959 whole entry, looked up): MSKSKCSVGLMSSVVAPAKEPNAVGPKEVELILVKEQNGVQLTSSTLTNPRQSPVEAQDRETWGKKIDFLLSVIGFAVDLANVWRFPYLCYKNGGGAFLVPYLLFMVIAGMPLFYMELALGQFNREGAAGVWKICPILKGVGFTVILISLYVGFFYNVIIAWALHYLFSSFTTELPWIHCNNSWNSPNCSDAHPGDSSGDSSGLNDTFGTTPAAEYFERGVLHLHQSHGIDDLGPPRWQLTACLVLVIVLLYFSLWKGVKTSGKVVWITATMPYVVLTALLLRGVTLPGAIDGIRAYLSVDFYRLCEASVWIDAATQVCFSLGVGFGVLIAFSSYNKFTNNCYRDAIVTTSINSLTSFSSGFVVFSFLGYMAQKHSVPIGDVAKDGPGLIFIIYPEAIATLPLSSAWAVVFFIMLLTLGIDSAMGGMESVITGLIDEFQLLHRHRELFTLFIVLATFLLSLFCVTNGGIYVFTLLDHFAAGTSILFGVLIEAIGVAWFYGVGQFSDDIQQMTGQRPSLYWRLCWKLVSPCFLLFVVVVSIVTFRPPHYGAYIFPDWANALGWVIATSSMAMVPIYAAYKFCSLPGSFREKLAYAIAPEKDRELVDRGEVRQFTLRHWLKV
Chain of guinea pig Sigma Receptor, Non-selective Binding, SIGMAR1 (gene 100135589) (Q60492 whole entry, looked up): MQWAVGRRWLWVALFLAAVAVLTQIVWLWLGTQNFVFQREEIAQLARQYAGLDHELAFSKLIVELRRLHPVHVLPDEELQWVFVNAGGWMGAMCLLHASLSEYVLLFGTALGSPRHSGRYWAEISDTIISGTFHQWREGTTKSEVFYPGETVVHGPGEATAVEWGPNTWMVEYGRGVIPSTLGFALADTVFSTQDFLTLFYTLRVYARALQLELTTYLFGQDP
Chain of Glucocorticoid receptor (Homo sapiens) (P04150 whole entry, looked up): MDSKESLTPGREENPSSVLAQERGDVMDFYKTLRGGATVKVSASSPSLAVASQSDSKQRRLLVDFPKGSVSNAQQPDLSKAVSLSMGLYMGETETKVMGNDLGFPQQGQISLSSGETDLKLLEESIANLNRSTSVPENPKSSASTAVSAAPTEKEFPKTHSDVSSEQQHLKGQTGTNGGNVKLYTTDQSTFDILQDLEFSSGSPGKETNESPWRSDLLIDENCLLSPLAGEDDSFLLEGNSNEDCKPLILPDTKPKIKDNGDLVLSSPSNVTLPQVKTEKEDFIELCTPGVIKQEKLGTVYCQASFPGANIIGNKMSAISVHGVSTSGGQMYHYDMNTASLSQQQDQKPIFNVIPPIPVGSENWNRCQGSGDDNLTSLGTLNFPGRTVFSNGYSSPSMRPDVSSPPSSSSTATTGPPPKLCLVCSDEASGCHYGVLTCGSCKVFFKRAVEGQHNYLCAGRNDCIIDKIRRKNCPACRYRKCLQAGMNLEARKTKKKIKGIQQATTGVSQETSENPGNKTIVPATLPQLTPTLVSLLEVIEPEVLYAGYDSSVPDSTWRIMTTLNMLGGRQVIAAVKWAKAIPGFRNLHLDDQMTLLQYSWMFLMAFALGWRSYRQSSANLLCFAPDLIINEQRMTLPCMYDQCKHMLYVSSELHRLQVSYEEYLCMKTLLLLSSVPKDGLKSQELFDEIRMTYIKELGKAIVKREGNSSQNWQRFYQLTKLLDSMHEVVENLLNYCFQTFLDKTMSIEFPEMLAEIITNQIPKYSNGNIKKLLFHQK
Chain of Agonist Androgen Response Element (ARE), AR (gene 367) (P10275 whole entry, looked up): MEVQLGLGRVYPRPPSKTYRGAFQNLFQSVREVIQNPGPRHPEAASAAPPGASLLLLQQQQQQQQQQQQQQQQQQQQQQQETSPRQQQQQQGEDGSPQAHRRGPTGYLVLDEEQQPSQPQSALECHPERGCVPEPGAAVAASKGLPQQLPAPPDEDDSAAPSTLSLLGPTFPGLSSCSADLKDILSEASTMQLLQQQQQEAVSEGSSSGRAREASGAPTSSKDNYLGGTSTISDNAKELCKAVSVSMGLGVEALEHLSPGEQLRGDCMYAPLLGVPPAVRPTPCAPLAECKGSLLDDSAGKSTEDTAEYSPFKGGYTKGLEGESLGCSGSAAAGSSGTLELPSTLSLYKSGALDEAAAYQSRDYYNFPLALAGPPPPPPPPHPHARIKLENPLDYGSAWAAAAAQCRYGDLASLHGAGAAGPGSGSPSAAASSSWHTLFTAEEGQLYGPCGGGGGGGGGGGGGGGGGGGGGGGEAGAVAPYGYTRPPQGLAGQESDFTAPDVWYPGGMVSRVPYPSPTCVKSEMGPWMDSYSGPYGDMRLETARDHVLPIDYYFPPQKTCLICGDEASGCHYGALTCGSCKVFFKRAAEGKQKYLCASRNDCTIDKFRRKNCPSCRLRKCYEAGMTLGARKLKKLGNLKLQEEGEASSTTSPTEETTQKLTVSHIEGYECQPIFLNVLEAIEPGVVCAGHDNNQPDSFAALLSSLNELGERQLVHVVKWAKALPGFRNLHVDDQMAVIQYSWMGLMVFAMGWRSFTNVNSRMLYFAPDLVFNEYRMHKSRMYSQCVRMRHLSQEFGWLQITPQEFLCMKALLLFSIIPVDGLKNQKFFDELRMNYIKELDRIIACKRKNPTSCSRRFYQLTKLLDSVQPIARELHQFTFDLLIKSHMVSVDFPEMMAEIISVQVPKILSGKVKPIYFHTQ
Chain of Peroxisome proliferator-activated receptor gamma (Homo sapiens) (P37231 whole entry, looked up): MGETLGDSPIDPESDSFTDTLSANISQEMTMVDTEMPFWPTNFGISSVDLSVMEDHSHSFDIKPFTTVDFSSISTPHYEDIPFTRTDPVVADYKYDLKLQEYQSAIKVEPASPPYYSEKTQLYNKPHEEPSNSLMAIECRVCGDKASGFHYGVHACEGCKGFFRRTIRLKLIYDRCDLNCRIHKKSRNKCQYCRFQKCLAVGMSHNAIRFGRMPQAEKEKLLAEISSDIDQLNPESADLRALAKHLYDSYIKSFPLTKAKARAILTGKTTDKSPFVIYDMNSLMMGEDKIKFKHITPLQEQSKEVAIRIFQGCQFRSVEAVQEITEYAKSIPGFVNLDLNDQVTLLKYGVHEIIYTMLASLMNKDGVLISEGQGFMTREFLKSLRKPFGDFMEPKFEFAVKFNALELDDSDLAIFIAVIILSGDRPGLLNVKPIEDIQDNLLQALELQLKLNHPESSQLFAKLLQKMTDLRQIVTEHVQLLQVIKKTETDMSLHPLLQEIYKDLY
Chain of Estrogen receptor (Homo sapiens) (P03372 whole entry, looked up): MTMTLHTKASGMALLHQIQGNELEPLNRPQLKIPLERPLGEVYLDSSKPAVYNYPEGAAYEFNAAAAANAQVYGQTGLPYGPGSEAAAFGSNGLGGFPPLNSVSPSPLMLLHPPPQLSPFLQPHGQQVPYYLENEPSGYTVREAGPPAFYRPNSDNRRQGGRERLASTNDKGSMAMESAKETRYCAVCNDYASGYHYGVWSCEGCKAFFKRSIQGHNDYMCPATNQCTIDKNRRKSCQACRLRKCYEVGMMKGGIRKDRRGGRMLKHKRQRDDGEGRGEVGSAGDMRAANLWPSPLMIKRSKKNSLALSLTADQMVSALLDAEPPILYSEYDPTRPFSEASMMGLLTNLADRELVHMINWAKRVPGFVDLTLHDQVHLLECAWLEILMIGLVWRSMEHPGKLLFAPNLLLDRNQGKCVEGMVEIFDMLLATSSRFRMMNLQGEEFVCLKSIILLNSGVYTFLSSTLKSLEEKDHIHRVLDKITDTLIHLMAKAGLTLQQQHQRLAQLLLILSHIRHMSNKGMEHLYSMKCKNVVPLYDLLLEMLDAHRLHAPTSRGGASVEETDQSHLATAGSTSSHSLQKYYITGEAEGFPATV
Chain of Norway rat Vesicular Monoamine Transporter (VMAT2), neurotransmitter transporter, Slc18a2 (gene 25549) (Q01827 whole entry, looked up): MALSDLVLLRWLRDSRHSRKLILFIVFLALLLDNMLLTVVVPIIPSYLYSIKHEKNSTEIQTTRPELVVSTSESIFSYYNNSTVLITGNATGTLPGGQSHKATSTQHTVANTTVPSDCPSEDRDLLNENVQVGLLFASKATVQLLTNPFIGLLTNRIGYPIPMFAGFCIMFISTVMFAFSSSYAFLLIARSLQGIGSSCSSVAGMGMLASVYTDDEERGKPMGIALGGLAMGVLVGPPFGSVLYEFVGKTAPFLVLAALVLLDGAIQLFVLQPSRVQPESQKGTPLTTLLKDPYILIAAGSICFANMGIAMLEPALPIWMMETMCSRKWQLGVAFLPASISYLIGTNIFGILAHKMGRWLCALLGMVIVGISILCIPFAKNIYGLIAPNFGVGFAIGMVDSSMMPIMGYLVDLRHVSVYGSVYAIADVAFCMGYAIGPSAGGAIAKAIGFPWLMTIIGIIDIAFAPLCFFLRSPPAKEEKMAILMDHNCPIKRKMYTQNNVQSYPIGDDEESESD

On to `[O-][Cl+2]([O-])O`, for which the result in test [1], in [2], in [3], in [4] and in test [5] was inactive.
Usually AC50 stands for the concentration giving half of the maximal activity seen. As for `CC(C)(C)CC(C)(C)c1ccc(O)cc1`, the AC50 in [6] is 4.67 µM (active) and 15.9 µM (active) and 7.33 µM (active); in test [9] it was 15.1 µM (active); in test [11], 11.7 µM (active); in test [2], 1.04 µM (active) and 593 nM (active) and 1.02 µM (active); in [4] it was 11.2 µM (active). Besides, the compound was called inactive in test [7], in [8], in test [10] and in test [12].
For `C[C@]12CC[C@H](O)CC1=CC[C@@H]1[C@@H]2CC[C@]2(C)C(=O)CC[C@@H]12`, in test [1], the compound was called inactive. Moreover, the AC50 in test [2] was 3.34 µM (active).
With `CCOP(=S)(OCC)Oc1nc(Cl)c(Cl)cc1Cl`, the call in [1], in [13], in test [12], in [2] and in test [3] was inactive. Moreover, the AC50 in test [4] is 35.1 µM (active); in test [5], 76.4 µM (active).
Take `CC(C)C1CCC(Cc2ccc(Cl)cc2)C1(O)Cn1cncn1` (stereo not given): the AC50 in test [6] was 5.7 µM (active); in test [1] it was 15.5 µM (active); in [3] it was 90.2 µM (active); in [5], 11.2 µM (active). In addition, the call in [13] and in test [2] was inactive.
As for `O=C(Cl)c1ccc(Cl)cc1`, the outcome in test [10] and in test [11] was inactive.
For the compound `ClC1(Cl)C2(Cl)C3(Cl)C4(Cl)C(Cl)(Cl)C5(Cl)C3(Cl)C1(Cl)C5(Cl)C24Cl` (stereo not given), the compound was called inactive in [13], in [12], in test [3], in test [4] and in test [5].
With `CCC[CH2][Sn]([Cl])([Cl])[Cl]`, the outcome in test [13], in test [3], in test [4] and in test [5] was inactive.
For the compound `O=C1C(Cl)=C(Cl)C(=O)c2ccccc21`, the call in [13], in test [2] and in test [3] was inactive.
As to `CCCCC(CC)CO[N+](=O)[O-]` (stereo not given), in [10], the compound was called inactive.
For the compound `Nc1ccc(Cl)cc1C(=O)c1ccccc1`, the AC50 was 6.19 µM (active) in test [8], 1.73 µM (active) in [9] and 12 µM (active) in [11].
Consider `COP(=S)(OC)Oc1ccc(S(=O)(=O)N(C)C)cc1`, for which the call in test [10] was inactive.
Take `CN(C)N=O`: the compound was called inactive in test [13], in test [2] and in [5].
Turning to `COc1cccc(C=O)c1`, the outcome in [10] was inactive.
Regarding `Nc1ccc(-c2ccc(N)c(Cl)c2)cc1Cl`, the AC50 was 32.5 µM (active) in test [14], 3.73 µM (active) in test [8], 1.63 µM (active) in test [9] and 3.04 µM (active) in test [11].
For the compound `CCCCCCCCC(=O)NCc1ccc(O)c(OC)c1`, the outcome in test [10] was inactive.
As to `O=C(NCO)NCO`, in test [13], the AC50 was 25 µM (active). Also, the outcome in test [3] was inactive.
For the compound `CCOC(=O)/C=C(C)/C=C/C[C@@H](C)CCCC(C)C`, the AC50 in test [14] was 11 µM (active).
Consider `CCC(=O)C(CC(C)N(C)C)(c1ccccc1)c1ccccc1` (stereo not given), for which the AC50 in [14] was 2.1 µM (active); in test [15], 11.3 µM (active); in [16], 0.0639 µM (active); in [11], 5.61 µM (active). The result in test [12], in test [2], in test [17], in test [3], in [4] and in [5] was inactive.
